# Measured values taken from PubChem BioAssay (NCATS).
# Inconclusive results are not listed. Entries that show only a call come without a potency. Active and inactive are the calls of the source. The call rests on the fitted dose curve; in most records, active means well fitted inhibition curve with a large enough effect; inconclusive means small, poorly fitted or top-dose-only effect; inactive means flat fitted curve, though single readings scatter. Where a SMILES comes first, the peptide text is derived from it.
# Experiment: P-glycoprotein substrates identified in KB-8-5-11 adenocarcinoma cell line, qHTS therapeutic library screen (AID 1346987); further: nearly all actives have a fitted effect of over 65% in size
# Details: KB-8-5-11 (P-gp overexpressing) viability, CellTiter-Glo, 72 h; series mostly up to 44.5 µM
# Outline: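 Steps: plate 500 KB-8-5-11 cells/well in DMEM + 10% FCS (colchicine removed); pin compounds in dose-response; incubate 72 h, 37 degree C, 5% CO2; add CellTiter-Glo, 5 min; read luminescence.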
Structure (SMILES),Potency,outcome
CC(=O)NC(Cc1ccccc1)C(=O)NC(C(=O)O)C(C)C (stereo not drawn) (Ac-Phe-Val-OH; configuration not given here),inactive,
COc1cc(O)cc(C)c1C(=O)OC1C(CO)OC(n2ccc(=O)[nH]c2=O)C1OC(C)=O (stereo not given),inactive,
CC(C)(OC1OC(CO)C(O)C(O)C1O)C1CCC(O)(CO)C2CC(=O)C(C)(O)C2C1 (stereo not given),inactive,
C[C@@H]1O[C@@H](O[C@H]2[C@H](O)[C@@H](O)[C@H](OC[C@H]3O[C@@H](OC(=O)[C@]45CCC(C)(C)C[C@H]4C4=CCC6[C@@]7(C)C[C@@H](O)[C@H](O)[C@@](C)(CO)C7[C@H](O)C[C@@]6(C)[C@]4(C)CC5)[C@H](O)[C@@H](O)[C@@H]3O)O[C@@H]2CO)[C@H](O)[C@H](O)[C@H]1O (stereo not given in full),,inactive [at 9.29 µM]
CC1=CC(=O)C(=C(C)C)CC2C(C)(O)CCC12O (stereo not given),inactive,
C[C@]1(OC(=O)/C=C/c2ccc(O)cc2)C[C@@H](O)[C@]2(O)C=CO[C@@H](O[C@@H]3O[C@H](CO)[C@@H](O)[C@H](O)[C@H]3O)C12 (stereo not given in full),inactive,
CC1(C)CC[C@]2(C(=O)O[C@@H]3O[C@H](CO)[C@@H](O)[C@H](O)[C@H]3O)CC[C@]3(C)C(=CCC4[C@@]5(C)CC[C@H](O[C@@H]6O[C@H](C(=O)O)[C@@H](O)[C@H](O)[C@H]6OC6OC(CO)C(O)C(O)C6O)C(C)(C)C5CC[C@]43C)[C@@H]2C1 (stereo not given in full),,inactive [at 9.29 µM]
N#Cc1cc(-c2n[nH]c(-c3ccncc3)n2)ccn1,inactive,
COC1OC(OC)C(O)(CCC2(C)C(C)CCC3(C)C2CC(O)C(O)C32CO2)C1O (stereo not given),inactive,
O=C(O)CC/C=C\C[C@H]1CO[C@@H](c2ccccc2Cl)O[C@H]1c1ccccc1O,inactive,
C=C(C)[C@H]1CC[C@]2(C(=O)O)CC[C@]3(C)C(CCC4[C@@]5(C)CCC(=O)C(C)(C)C5CC[C@]43C)C12 (stereo not given in full),inactive,
C=CC(C)(CCC=C(C)C)O[C@@H]1O[C@H](CO)[C@@H](O)[C@H](O)[C@H]1O (stereo not given in full),inactive,
OC[C@H]1O[C@@H](OCc2ccccc2)[C@H](O)[C@@H](O)[C@@H]1O,inactive,
COCc1c(O)c(C(=O)O)c(C)c2c1OC(=O)c1c(C)cc(O)c(CO)c1O2,inactive,
C=C1C(OC(C)=O)C(=O)C2C(C)(C)C(O)CCC2(C)C1CC(OC(C)=O)/C(C)=C/COC(C)=O (stereo not given),inactive,
COC(=O)C1=COC(OC2OC(CO)C(O)C(O)C2O)C2C(C)C(OC(=O)/C=C/c3ccc(O)cc3)C(O)C12 (stereo not given),inactive,
CC(=O)OC[C@]12[C@H](OC(C)=O)[C@H](OC(=O)c3ccccc3)[C@@H]3[C@@H](OC(C)=O)[C@]1(OC3(C)C)[C@H](C)C[C@H](OC(=O)c1ccccc1)[C@@H]2OC(=O)c1ccccc1,inactive,
CC1CCC2C(C(=O)O)=CC3(O)CC(C)(C)CC123 (stereo not given),inactive,
COc1c2ccoc2nc2c(OC)c(O[C@@H]3O[C@@H](C)[C@H](O)[C@@H](O[C@@H]4O[C@H](CO)[C@@H](O)[C@H](O)[C@H]4O)[C@H]3OC(C)=O)ccc12,inactive,
CC1=CCC[C@@H]2[C@](CCc3ccoc3)(C(=O)O)[C@H](C)CC[C@@]12C,inactive,
C=CC1(C)CC=C2C(CCC3C(C)(C(=O)O)CCCC23C)C1 (stereo not given),inactive,
CC(=O)OCC1OC(O[C@H]2CC[C@]34C[C@]35CC(O)[C@]3(C)[C@@H]([C@H](C)CC/C=C(\C)C(=O)O)C(O)C[C@@]3(C)C5CC[C@H]4C2(C)C)C(O)C(O)C1OC1OCC(O)C(O)C1O (stereo not given in full),,inactive [at 9.29 µM]
CC(C)Oc1ccc(-c2nc(-c3cccc4c3CCC4NCCC(=O)O)no2)cc1C#N (stereo not given),inactive,
O=C(CC1CC(c2ccc(F)cc2F)=NO1)N1CCOCC1 (stereo not given),inactive,
COc1cc(/C=C/C(=O)O[C@@H]2O[C@H](CO)[C@@H](O)[C@H](O)[C@H]2O)ccc1O,inactive,
